Reference: PubChem BioAssay
Several values for one entry are separate records, joined by “and”; a condition that tells them apart may be missing. Identical values can stand only once. For part of these data: Entries with a potency or affinity are not part of this list. Activity calls are given as the source filed them. Unless noted, the rule behind the calls is not given here.

Columns and labels:
[1] = blockers of polyQ-driven CASP3 activation – cell-based (AID 1583); conditions: polyglutamine-induced caspase-3 activation, cell assay; stronger effect = higher value;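 tested at 10 µM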
[2] = yeast 75Q aggregation reduction – 75Q-TubU reporter (AID 1593); conditions: Yeast 75Q polyglutamine aggregation reporter
[3] = restoration of touch response, mutant HTT neurons – whole organism, C. elegans mechanosensory neurons, N-terminal huntingtin (AID 1599); conditions: C. elegans polyQ-huntingtin mechanosensory neurons, stronger effect = higher value
[4] = blockers of cytochrome c efflux from mitochondria – biochemical, purified mitochondria (AID 1603); conditions: stronger effect = lower value;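 note: mouse liver mitochondria challenged with calcium chloride; signal normalized to the plate average as 100%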
[5] = polyglutamine aggregate formation blockers (AID 1604); conditions: polyglutamine-induced protein aggregation inhibition assay; stronger effect = higher value; tested at 2.5 µM
[6] = glutamate transport activators, MN-1 cells, MN-1 cell line (AID 1612); conditions: MN-1 motor neuron cells, stronger effect = higher value;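 note: tested at 1 µM final; 0% = mean of DMSO vehicle wells on each plate; positive means more glutamate uptake than control and negative means less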
[7] = GFP-Q80 aggregate reduction, neuronal-like cells, cell-based, NGF-treated PC12, GFPQ80 (AID 1614); conditions: PC12 NGF-treated GFP-polyQ80 inclusion reduction;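 note: lower means fewer inclusions and 0 means no inclusions at all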
[8] = 75Q-TubH aggregate inhibition, S. cerevisiae, yeast (AID 1616); conditions: S. cerevisiae 75Q-TubH polyglutamine aggregation suppression; stronger effect = higher value
[9] = compounds altering circadian rhythm period length – cell-based, LOPAC library, luminescence reporter (AID 2774); conditions: circadian reporter cells, at 7 µM, actives lie on both sides;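 note: values are relative to mean of DMSO wells on each plate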
[10] = compounds altering viability of human ES cells (AID 493140); conditions: human embryonic stem cell survival screen; stronger effect = higher value;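 note: cells exposed to compounds for four days before counting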
[11] = P. berghei load reduction in hepatocytes – cell-based, HepG2, luciferase luminescence, HepG2 viability, primary screen (AID 624349; in the data active = parasite load remaining mostly below about 12%, no sharp cut-off; inactive = mostly above about 10%;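 note: 100% = mean of DMSO negative control wells on the same plate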); conditions: P. berghei liver stage in HepG2, luciferase luminescence, concentration not given here; parasite load remaining: stronger effect = lower value; viability: measured here: HepG2 viability without parasites
[12] = target: 6-phosphogluconate dehydrogenase, decarboxylating (Homo sapiens) (UniProt P52209); experiment: inhibition of human phosphogluconate dehydrogenase – biochemical, recombinant enzyme, NADPH absorbance, primary screen (AID 1159550;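 active = at least 20% inhibition of 6-phosphogluconate dehydrogenase activity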); conditions: recombinant 6PGD, NADPH absorbance 341 nm; at 10 µM; stronger effect = higher value
[13] = EMT-state selective cytotoxicity in co-culture – imaging, PC-3E GFP, TEM4-18 mCherry, primary screen (AID 1345086;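 active = compounds killing one labelled cell type while sparing the other, by normalised counts and ratio limits, not self-fluorescent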;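 for all read-outs here: cells exposed to compound for 72 h before imaging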;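 for red/green cell ratio (normalised): normalised mesenchymal count divided by normalised epithelial count so high means epithelial killing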); conditions: PC-3E GFP / TEM4-18 mCherry co-culture, imaging cell counts, at 1 µM; for red/green cell ratio (normalised): actives lie on both sides, counts scaled to control wells, 1 = unselective
[14] = viability loss with induced miR-34 in A549 – imaging, A549 dox-inducible miR-34, nuclei and caspase counts, primary screen (AID 1347080;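 active = compounds whose cell count with miR-34 switched on is under 0.7 times the count with it off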); conditions: A549 miR-34 inducible, Hoechst nuclei count, 48 h
[15] = blockers of cellular phospholipid synthesis – cell-based, LOPAC library, screen 4, primary screen (AID 1347384); conditions: animal cells, phospholipid biosynthesis inhibition screen; at 10 µM
[16] = target: NAD(+) hydrolase SARM1 (Homo sapiens) (UniProt Q6SZW1); experiment: blocking NAD cleavage by SARM1 SAM-TIR – cell lysate, NAD-Glo luminescence (AID 1508614;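 active = compound whose remaining NAD level is above about 45 nM, limit read from the data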;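 note: higher remaining NAD means stronger inhibition of SARM1 NADase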); conditions: SAM-TIR HEK293T lysate NADase, at 1 µM, stronger effect = higher value
[17] = target: Mitogen-activated protein kinase 7 (Homo sapiens) (UniProt Q13164); experiment: Gal4-ERK5 driven luciferase induction – cell-based, HTS, primary screen (AID 1508626;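 active = luciferase signal above three times the same-plate solvent-only control wells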;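 note: luciferase driven by Gal4-ERK5 fusion binding five Gal4 sites before minimal TATA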); conditions: HeLa Gal4-ERK5 transactivation, 18 h, at 5 µM, stronger effect = higher value
[18] = galactose survival enhancers in mitochondrial complex I cybrids – cell-based, galactose medium, ATP luminescence, primary screen (AID 1645843;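 active = z-score of at least 1.8 in each of two replicates, scored against plate mean and spread of sample wells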;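 note: positive z means more ATP and so rescue of galactose-driven cybrid death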); conditions: complex I mutant cybrid cells, 72 h, stronger effect = higher value
[19] = MELAS cybrid and Rieske KO viability enhancers – cell-based, MELAS cybrids, Rieske KO mouse fibroblasts, CellTiter-Glo, primary screen (AID 1508586;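 active = mean z-score across replicates of 1.96 or higher in either the MELAS or the Rieske mutant cell line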;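 note: z relative to plate mean and SD of compound and empty wells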); conditions: low glucose
[20] = measured here: epithelial PC-3E GFP cell survival
[21] = measured here: mesenchymal TEM4-18 mCherry cell survival
[22] = stronger effect = lower value, cell number ratio, induced over uninduced
[23] = measured here: relative caspase fold change +Dox/-Dox
[24] = measured here: total cells with miR-34 induction, stronger effect = lower value
[25] = measured here: total cells without miR-34 induction

Chain of Mitogen-activated protein kinase 7 (Homo sapiens) (Q13164 whole entry, looked up, the tested form may be a part): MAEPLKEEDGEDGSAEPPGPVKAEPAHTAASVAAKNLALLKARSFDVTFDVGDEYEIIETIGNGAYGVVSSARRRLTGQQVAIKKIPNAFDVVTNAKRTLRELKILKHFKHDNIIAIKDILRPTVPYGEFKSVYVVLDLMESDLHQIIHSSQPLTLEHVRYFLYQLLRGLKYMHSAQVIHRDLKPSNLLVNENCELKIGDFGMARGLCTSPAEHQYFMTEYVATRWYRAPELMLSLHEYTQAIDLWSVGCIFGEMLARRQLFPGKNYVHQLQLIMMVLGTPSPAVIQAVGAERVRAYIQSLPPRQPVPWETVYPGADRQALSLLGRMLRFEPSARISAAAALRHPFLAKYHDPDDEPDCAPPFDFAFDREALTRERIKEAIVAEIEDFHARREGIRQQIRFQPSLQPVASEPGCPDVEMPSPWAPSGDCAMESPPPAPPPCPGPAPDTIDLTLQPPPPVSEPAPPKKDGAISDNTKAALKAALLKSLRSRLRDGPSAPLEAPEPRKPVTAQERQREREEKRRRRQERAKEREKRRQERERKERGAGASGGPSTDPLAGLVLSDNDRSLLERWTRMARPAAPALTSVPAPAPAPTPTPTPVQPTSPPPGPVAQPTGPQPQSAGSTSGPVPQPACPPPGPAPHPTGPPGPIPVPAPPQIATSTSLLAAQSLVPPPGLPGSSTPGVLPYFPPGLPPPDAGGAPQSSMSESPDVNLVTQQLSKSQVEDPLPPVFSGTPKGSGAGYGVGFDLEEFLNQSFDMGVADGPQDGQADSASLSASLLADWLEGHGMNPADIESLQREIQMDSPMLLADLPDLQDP
Chain of 6-phosphogluconate dehydrogenase, decarboxylating (Homo sapiens) (P52209 whole entry, looked up): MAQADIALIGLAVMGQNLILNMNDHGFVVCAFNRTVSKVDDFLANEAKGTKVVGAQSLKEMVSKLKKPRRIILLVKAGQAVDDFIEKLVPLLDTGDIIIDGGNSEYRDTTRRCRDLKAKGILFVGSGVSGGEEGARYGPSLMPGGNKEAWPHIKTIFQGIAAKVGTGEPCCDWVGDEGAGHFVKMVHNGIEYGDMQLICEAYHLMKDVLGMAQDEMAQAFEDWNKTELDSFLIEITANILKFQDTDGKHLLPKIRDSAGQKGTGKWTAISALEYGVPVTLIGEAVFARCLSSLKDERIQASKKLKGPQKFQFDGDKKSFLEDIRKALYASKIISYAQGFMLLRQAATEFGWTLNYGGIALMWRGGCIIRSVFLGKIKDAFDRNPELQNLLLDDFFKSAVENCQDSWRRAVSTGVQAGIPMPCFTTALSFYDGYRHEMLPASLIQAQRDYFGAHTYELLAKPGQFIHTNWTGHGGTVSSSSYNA
Chain of NAD(+) hydrolase SARM1 (Homo sapiens) (Q6SZW1 whole entry, looked up, the tested form may be a part): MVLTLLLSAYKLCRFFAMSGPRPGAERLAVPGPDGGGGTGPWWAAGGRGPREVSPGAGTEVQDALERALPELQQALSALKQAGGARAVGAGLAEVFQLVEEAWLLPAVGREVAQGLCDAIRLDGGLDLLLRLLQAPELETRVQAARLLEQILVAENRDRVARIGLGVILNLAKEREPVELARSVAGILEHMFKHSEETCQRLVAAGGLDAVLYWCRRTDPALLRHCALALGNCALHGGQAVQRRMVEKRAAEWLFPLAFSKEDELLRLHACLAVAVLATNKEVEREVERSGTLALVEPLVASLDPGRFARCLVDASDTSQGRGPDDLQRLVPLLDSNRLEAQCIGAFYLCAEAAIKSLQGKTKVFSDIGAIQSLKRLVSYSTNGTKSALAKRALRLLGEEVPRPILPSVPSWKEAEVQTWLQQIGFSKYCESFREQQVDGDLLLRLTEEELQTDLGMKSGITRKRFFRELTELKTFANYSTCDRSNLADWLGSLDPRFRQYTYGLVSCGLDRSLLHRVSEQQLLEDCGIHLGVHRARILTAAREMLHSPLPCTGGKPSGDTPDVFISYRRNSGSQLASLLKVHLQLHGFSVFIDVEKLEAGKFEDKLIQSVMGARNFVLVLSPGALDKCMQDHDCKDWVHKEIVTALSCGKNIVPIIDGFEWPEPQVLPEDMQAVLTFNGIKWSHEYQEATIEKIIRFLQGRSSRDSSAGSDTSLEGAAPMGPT

What does the source list for `Oc1cc(O)c2c(c1)O[C@H](c1ccc(O)c(O)c1)[C@@H](O)C2`?
inhibition [1]: 23.8%; score [2]: 1.24; rescue above control [3]: -5.75; cytochrome c release ratio [4]: 0.5; inhibition of aggregation [5]: 63.2%; glutamate uptake change [6]: 14.1%; inclusion score [7]: 2; aggregation suppression score [8]: 1.05; period change [9]: 0.07 h (inactive); survival [10]: 6.17 (inactive) and 8.75 (inactive); parasite load remaining [11]: 116% (inactive); viability [11]: 105%; inhibition [12]: 13.7% (inactive); red/green cell ratio (normalised) [13]: 1.12 (inactive); normalised cell number [13, 20]: 1.02; normalised cell number [13, 21]: 1.15; fold change [14, 22]: 0.974 (inactive) and 0.863 (inactive) and 0.997 (inactive); fold change [14, 23]: 2.1 and 1.09 and 0.901; cell count [14, 24]: 10300 and 8130 and 5640; cell count [14, 25]: 10500 and 9420 and 5660; outcome [15]: inactive; remaining NAD [16]: 10 nM (inactive); luciferase signal [17]: 24 AU (inactive); z-score [18]: -0.355 (inactive)

What does the source list for `NCCCCN=C(N)N`?
period change [9]: 0.06 h (inactive); parasite load remaining [11]: 166% (inactive); viability [11]: 87.2%; inhibition [12]: -2.27% (inactive); red/green cell ratio (normalised) [13]: 0.84 (inactive); normalised cell number [13, 20]: 1.01; normalised cell number [13, 21]: 0.85; fold change [14, 22]: 1.06 (inactive); fold change [14, 23]: 2.32; cell count [14, 24]: 10300; cell count [14, 25]: 9670; outcome [15]: inactive; luciferase signal [17]: 64 AU (inactive); z-score [18]: 0.245 (inactive)

Which results are given for `O=C1OC(=O)C2C3CCC(O3)C12` (stereo unspecified)?
period change [9]: -0.06 h (inactive); inhibition [12]: 14.8% (inactive); red/green cell ratio (normalised) [13]: 0.77 (inactive); normalised cell number [13, 20]: 1.38; normalised cell number [13, 21]: 1.06; fold change [14, 22]: 1.08 (inactive); fold change [14, 23]: 0.974; cell count [14, 24]: 8750; cell count [14, 25]: 8080; outcome [15]: inactive; luciferase signal [17]: 52 AU (inactive); z-score [18]: -0.385 (inactive)

Which results are given for `CN1CCc2c(c3ccccc3n2Cc2ccccc2)C1`?
inhibition [1]: 13.5%; score [2]: 1.36; rescue above control [3]: -5.3; cytochrome c release ratio [4]: 1.12; inhibition of aggregation [5]: 26.7%; glutamate uptake change [6]: -0.3%; aggregation suppression score [8]: 1.16; survival [10]: 3.25 (inactive); parasite load remaining [11]: 52.3% (inactive) and 141% (inactive) and 69.3% (inactive); viability [11]: 99% and 73.4% and 70.8%; inhibition [12]: 10.8% (inactive); red/green cell ratio (normalised) [13]: 0.9 (inactive); normalised cell number [13, 20]: 0.92; normalised cell number [13, 21]: 0.82; fold change [14, 22]: 0.847 (inactive); fold change [14, 23]: 1.16; cell count [14, 24]: 8940; cell count [14, 25]: 10600; z-score ([19]; MELAS cybrid survival, CellTiter-Glo 48 h, stronger effect = higher value): 0.038 (inactive); z-score ([19]; Rieske KO mouse fibroblast survival, CellTiter-Glo 72 h): 0.0579; remaining NAD [16]: 10 nM (inactive)

Which period change [9] does the source give for `NC(N)=NC(=O)c1nc(Cl)c(N2CCCCCC2)nc1N` here?
The period change was 0.165 h (inactive).

What about the inhibition [12] of the same compound?
Its inhibition is 12.2% (inactive).

And the red/green cell ratio (normalised) [13]?
Its red/green cell ratio (normalised) is 0.8 (inactive).

What about the normalised cell number [13, 20] of the same compound?
The normalised cell number was 1.26.

What about the normalised cell number [13, 21] of the same compound?
The normalised cell number was 1.01.

And the fold change [14, 22]?
The fold change was 1.18 (inactive).

What about the fold change [14, 23] of the same compound?
Its fold change is 1.04.

What about the cell count [14, 24] of the same compound?
Its cell count is 4710.

What about the cell count [14, 25] of the same compound?
Its cell count is 3990.

And the outcome [15]?
Its outcome is “inactive”.

And the z-score [18]?
The z-score was -1.46 (inactive).

Which period change [9] does the source give for `NCCCCC(=O)O` here?
The period change was 0.155 h (inactive).

And the parasite load remaining [11]?
The parasite load remaining was 89.3% (inactive).

What about the viability [11] of the same compound?
Its viability is 71.9%.

And the inhibition [12]?
The inhibition was -7.89% (inactive).

And the red/green cell ratio (normalised) [13]?
Its red/green cell ratio (normalised) is 0.85 (inactive).

What about the normalised cell number [13, 20] of the same compound?
The normalised cell number was 1.1.

And the normalised cell number [13, 21]?
The normalised cell number was 0.94.

And the fold change [14, 22]?
Its fold change is 1 (inactive).

And the fold change [14, 23]?
The fold change was 1.48.

What about the cell count [14, 24] of the same compound?
Its cell count is 10300.

What about the cell count [14, 25] of the same compound?
The cell count was 10300.

What about the outcome [15] of the same compound?
Its outcome is “inactive”.

And the luciferase signal [17]?
Its luciferase signal is 52 AU (inactive).

And the z-score [18]?
The z-score was 0.885 (inactive).
